From the supplement of paper PMC9135407
Where “and” joins values, the source holds several entries; their conditions need not be identical. Equal entries are not always repeated. Structures can show the parent of a compound that is named as a salt. About 620 (11%) of roughly 5,800 compounds showed activity. What follows is part of a selection rich in actives, with near analogues and random picks from the rest. Values without a mark were called inactive.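 Rule for the calls: active = score above a cut-off or among the top three wells of a plate; in these data no inactive exceeds 0.85.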

Tested on: primary human hepatic stellate cells (donor 1)
Experiment: scaled lipid accumulation score (0 = DMSO-like, 1 = nortriptyline-like); higher = stronger HSC inactivation (lipid re-accumulation), active = hit call of the paper
Details: 48 h
[1] = library stock concentration: 1 mM
[2] = library stock concentration: 80 uM
[3] = library stock concentration: 400 uM
[4] = library stock concentration: 2 mM
[5] = library stock concentration: 3.33 mM
[6] = library stock concentration: 10 mM

CCCCC/C=C\C/C=C\C/C=C\C/C=C\CCCC(=O)C(F)(F)F [Arachidonyl Trifluoromethyl Ketone]
scaled lipid accumulation score [1]: ≤ 0

CCCCCCCCCCCC#CC#CC#CC#CC(=O)O [Eicosatetraynoic Acid]
scaled lipid accumulation score [1]: ≤ 0

COc1cc(OC)c(/C=C/S(=O)(=O)Cc2ccc(OC)c(NCC(=O)O)c2)c(OC)c1
scaled lipid accumulation score [2]: ≤ -0.016
scaled lipid accumulation score [3]: ≤ -0.016
scaled lipid accumulation score [4]: 0.096
scaled lipid accumulation score [5]: 0.068
scaled lipid accumulation score [6]: 0.138 and 0.063

CC(C)NCC(O)COc1ccc(CC(N)=O)cc1 (racemic) [(RS)-Atenolol]
scaled lipid accumulation score [6]: 0.043

CN1CCC(NC(=O)c2cc(-c3c(O)cc(O)cc3Oc3ccc([N+](=O)[O-])cc3)on2)CC1
scaled lipid accumulation score [5]: 0.756

CN1CCC(NC(=O)C2=CC(=C3C(O)=CC(=O)C=C3Oc3ccc([N+](=O)[O-])cc3)ON2)CC1
scaled lipid accumulation score [6]: 0.976 (active)

COc1ccc2c(c1)C(=O)N(CCc1ccc(S(=O)(=O)NC(=O)NC3CCCCC3)cc1)C(=O)C2(C)C [Gliquidone]
scaled lipid accumulation score: ≤ 0

CCCCCC=CCC=CCC=CCC=CCCCC(=O)OCC(O)CO (centres undefined) [1-Arachidonoyl Glycerol]
scaled lipid accumulation score [1]: 0.012

CCCCC/C=C\C[C@H](O)/C=C/C=C\C/C=C\CCCC(=O)O
scaled lipid accumulation score (library stock concentration: 100 uM): ≤ -0.021

Cc1cc2c(OCC(CNC(C)(C)C)OC(=O)c3ccccc3)cccc2[nH]1 (centres undefined) [Bopindolol malonate]
scaled lipid accumulation score (library stock concentration: 5.3 mM): ≤ -0.006

COc1ccc(/C=C\c2cc(OC)c(OC)c(OC)c2)cc1O [Combrestatin A4]
scaled lipid accumulation score [1]: 0.237 (active)

COc1cc(/C=C/C(=O)O)ccc1O [Ferulic Acid]
scaled lipid accumulation score [5]: ≤ 0
scaled lipid accumulation score [6]: ≤ 0

COc1cc(/C=C/C(N)=O)cc(OC)c1OC
scaled lipid accumulation score [6]: 0.006

COc1cc(/C=C/C(=O)O)ccc1O [Ferulic acid]
scaled lipid accumulation score [6]: ≤ 0

Nc1[nH]nc2nc3ccccc3nc12
scaled lipid accumulation score [6]: ≤ -0.006

CC(C)[C@H](N)C(=O)OCC(CO)OCn1cnc2c(=O)[nH]c(N)nc21 (some centres undefined) [Valganciclovir HCl]
scaled lipid accumulation score [5]: ≤ 0
scaled lipid accumulation score [6]: 0.028

COC(=O)C(Cc1ccc(OCCn2c(=O)sc3cc(C(=O)c4ccccc4)ccc32)cc1)C(=O)OC
scaled lipid accumulation score [6]: ≤ 0

CCCCN(CC)c1nc(C)nc2c1c(C)cn2-c1c(C)cc(C)cc1C
scaled lipid accumulation score [6]: 0.047

Cc1ccc(NC(=O)c2ccc(CN3CCN(C)CC3)cc2)cc1Nc1nc(-c2cccnc2)cs1 [Masitinib (AB1010)]
scaled lipid accumulation score [5]: 1.13 (active)
scaled lipid accumulation score [6]: 0.856 (active)

Cc1ccc(-c2csc(NC(=O)c3ccccc3)n2)c(C)c1
scaled lipid accumulation score [5]: ≤ -0.009
scaled lipid accumulation score [6]: ≤ 0

Cc1ccc(NC(=O)c2ccc(CN3CCN(C)CC3)cc2)cc1Nc1nc(-c2cccnc2)cs1 [Masitinib] [listing 1 of 2 here]
scaled lipid accumulation score [2]: ≤ -0.009
scaled lipid accumulation score [3]: 0.153
scaled lipid accumulation score [4]: 0.121

Cc1cc(C)c(-c2csc(NC(=O)c3ccccc3)n2)c(C)c1
scaled lipid accumulation score [5]: ≤ -0.009
scaled lipid accumulation score [6]: 0.033

Cc1ccc(NC(=O)c2ccc(CN3CCN(C)CC3)cc2)cc1Nc1nc(-c2cccnc2)cs1 [Masitinib (AB1010, Masivet) (2 mM)]
scaled lipid accumulation score [4]: 1.37 (active)

Cc1ccc(NC(=O)c2ccc(CN3CCN(C)CC3)cc2)cc1Nc1nc(-c2cccnc2)cs1 [Masitinib (AB1010, Masivet) (10 mM)]
scaled lipid accumulation score [6]: 0.755

Cc1ccc(NC(=O)c2ccc(CN3CCN(C)CC3)cc2)cc1Nc1nc(-c2cccnc2)cs1 [Masitinib (AB1010, Masivet) (0.4 mM)]
scaled lipid accumulation score [3]: 0.487

Cc1ccc(NC(=O)c2ccc(CN3CCN(C)CC3)cc2)cc1Nc1nc(-c2cccnc2)cs1 [Masitinib] [listing 2 of 2 here]
scaled lipid accumulation score [6]: 1.07 (active)

CCCCCCCCCCCCCCCC(=O)C1=C(O)[C@@H](CO)OC1=O
scaled lipid accumulation score (library stock concentration: 13.6 mM): ≤ -0.012

CC1(C)[C@H]2CC[C@]1(CS(=O)(=O)O)C(=O)C2=Cc1ccc(C=C2C(=O)[C@@]3(CS(=O)(=O)O)CC[C@@H]2C3(C)C)cc1
scaled lipid accumulation score [6]: ≤ 0

O=C1NC(=O)/C(=C\c2cccc(C(F)(F)F)c2)S1 [PIM12 kinase inhibitor V]
scaled lipid accumulation score [2]: ≤ -0.001
scaled lipid accumulation score [3]: ≤ -0.001
scaled lipid accumulation score [4]: ≤ -0.001
scaled lipid accumulation score [6]: 0.011

CCCCCC(=O)CC[C@@H]1[C@@H](CCCCCCC(=O)O)[C@@H](O)C[C@H]1O [13,14-dihydro-15-keto Prostaglandin F1.alpha.]
scaled lipid accumulation score [1]: ≤ 0

O=[N+]([O-])c1cc(Cl)ccc1S(=O)(=O)N1CCN(Cc2ccccc2)CC1
scaled lipid accumulation score [6]: 0.048

CN(C)c1cnccn1
scaled lipid accumulation score [6]: ≤ 0

CCCCC[C@](C)(O)/C=C/[C@H]1[C@H](O)CC(=O)[C@@H]1C/C=C\CCCC(=O)O [15(S)-15-methyl Prostaglandin E2]
scaled lipid accumulation score [1]: ≤ 0

CCc1cc2c(cc1N1CCC(N3CCOCC3)CC1)C(C)(C)c1[nH]c3cc(C#N)ccc3c1C2=O [listing 1 of 2 here]
scaled lipid accumulation score [2]: ≤ -0.016
scaled lipid accumulation score [3]: ≤ -0.016
scaled lipid accumulation score [4]: 0.126

N#Cc1ccc2[nH]c(O)c(-c3ccc(CN4CCOCC4)cn3)c2c1
scaled lipid accumulation score [5]: 0.477
scaled lipid accumulation score [6]: 0.769

CCc1cc2c(cc1N1CCC(N3CCOCC3)CC1)C(C)(C)c1[nH]c3cc(C#N)ccc3c1C2=O [listing 2 of 2 here]
scaled lipid accumulation score [6]: 1.17 (active)

CC#CCOC(=O)C1=CCCN(C)C1 [Arecaidine but-2-ynyl ester tosylate]
scaled lipid accumulation score [6]: ≤ 0

CCOC(=O)[C@H](CCc1ccccc1)N[C@@H](C)C(=O)N1Cc2cc(OC)c(OC)cc2C[C@H]1C(=O)O [Moexipril hydrochloride]
scaled lipid accumulation score [6]: 0.011

CCOC(=O)[C@H](CCc1ccccc1)N[C@@H](C)C(=O)N1Cc2cc(OC)c(OC)cc2C[C@H]1C(=O)O [Moexipril HCl]
scaled lipid accumulation score [5]: ≤ 0
scaled lipid accumulation score [6]: ≤ 0

CO[C@H]1C[C@H](O[C@H]2[C@H](C)[C@@H](O[C@@H]3O[C@H](C)C[C@H](N(C)C)[C@H]3O)[C@@H](C)C[C@@]3(CO3)C(=O)[C@H](C)[C@@H](O)[C@@H](C)[C@@H](C)OC(=O)[C@@H]2C)O[C@@H](C)[C@@H]1O [Oleandomycin phosphate]
scaled lipid accumulation score: ≤ 0
scaled lipid accumulation score [6]: ≤ 0
